The values below come from the supplement of paper PMC3545927.

The other results are listed elsewhere or left out. How many sequences the whole screen found active is unknown.

This assay concerns the target furin, P09958. Kind of assay: furin cleavage Z-score vs untreated control; higher = more cleavage, active = 3.5 or more, inactive = 1 or less, 8 variable residues between constant flanks. Put shortly: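 Cleavage by purified furin was measured on 8-mer peptides fused to a cDNA oligonucleotide and held on magnetic beads by their N-terminus. Reactions (0.01 ml, 1:10 enzyme:substrate) ran 7.5, 15 or 30 min in 50 mM HEPES pH 7.5 with CaCl2 and NaCl. Released DNA was adapter-tagged by PCR and sequenced, with read counts giving abundance. Log counts versus furin-free reactions were lowess-adjusted and scaled by median absolute deviation to give the cleavage Z-score.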

Sequence of furin, P09958 (P09958 whole entry, the tested form may be a part): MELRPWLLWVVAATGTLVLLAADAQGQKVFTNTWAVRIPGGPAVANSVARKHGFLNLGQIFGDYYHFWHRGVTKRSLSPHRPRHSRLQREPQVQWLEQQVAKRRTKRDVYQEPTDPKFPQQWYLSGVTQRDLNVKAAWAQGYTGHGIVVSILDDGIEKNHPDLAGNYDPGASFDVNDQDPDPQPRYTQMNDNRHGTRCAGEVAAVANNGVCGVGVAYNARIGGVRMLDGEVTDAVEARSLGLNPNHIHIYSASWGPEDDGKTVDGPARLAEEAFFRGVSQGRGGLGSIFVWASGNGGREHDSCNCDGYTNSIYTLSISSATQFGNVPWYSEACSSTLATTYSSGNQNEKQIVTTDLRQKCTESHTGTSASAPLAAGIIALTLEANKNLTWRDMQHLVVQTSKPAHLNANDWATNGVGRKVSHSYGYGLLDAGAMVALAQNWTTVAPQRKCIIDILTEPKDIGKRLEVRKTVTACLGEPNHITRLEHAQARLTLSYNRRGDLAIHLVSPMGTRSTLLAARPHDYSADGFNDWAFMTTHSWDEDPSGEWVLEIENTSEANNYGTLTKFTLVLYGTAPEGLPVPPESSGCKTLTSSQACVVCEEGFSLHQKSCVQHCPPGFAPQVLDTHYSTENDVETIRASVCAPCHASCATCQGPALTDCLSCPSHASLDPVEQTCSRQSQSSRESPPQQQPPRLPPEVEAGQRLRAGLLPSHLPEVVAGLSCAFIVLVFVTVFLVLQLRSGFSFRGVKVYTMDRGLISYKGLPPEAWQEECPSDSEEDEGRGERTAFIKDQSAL

B1: HC1674 (peptide)
chain: CAKEECSQHLAGNASASA
Take B1: the “furin cleavage Z-score” value reads like this: (7.5 min) 0.0836 (inactive); (15 min) -0.555 (inactive); (30 min) 1.98.

B2: HC1039 (peptide)
chain: CALETFWAKHAGNASASA
In the case of B2, the “furin cleavage Z-score” value reads like this: (7.5 min) -0.932 (inactive); (15 min) -0.375 (inactive); (30 min) 0.0766 (inactive).

B3: FS-2848 (peptide)
chain: CARYKRHFKLAGNASASA
With B3, the “furin cleavage Z-score” value was 1.05 (7.5 min), 2.24 (15 min) and 5.27 (active) (30 min).

B4: FS-2849 (peptide)
chain: CARYKRPGLPAGNASASA
Consider B4, for which the “furin cleavage Z-score” value is -0.56 (inactive) (7.5 min), 0.396 (inactive) (15 min) and 1.9 (30 min).

B5: FS-2112 (peptide)
chain: CARYKRWRKHAGNASASA
For the sequence B5, the “furin cleavage Z-score” value is 4.44 (active) (7.5 min), 6.03 (active) (15 min) and 5.36 (active) (30 min).

B6: HC1846 (peptide)
chain: CATMPCSGSWAGNASASA
In the case of B6, the “furin cleavage Z-score” value runs as follows: (7.5 min) -0.28 (inactive); (15 min) -1.3 (inactive); (30 min) -0.468 (inactive).

B7: FS-1455 (peptide)
chain: CAGCGRICRDAGNASASA
As for B7, the “furin cleavage Z-score” value (7.5 min) is 1.57, the “furin cleavage Z-score” value (15 min) is 3.73 (active) and the “furin cleavage Z-score” value (30 min) was 3.06.

B8: FS-2648 (peptide)
chain: CARARRHAADAGNASASA
With B8, the “furin cleavage Z-score” value is, setting by setting: (7.5 min) 12.4 (active); (15 min) 14.4 (active); (30 min) 8.89 (active).

B9: FS-1683 (peptide)
chain: CARARRFSGLAGNASASA
On to B9, for which the “furin cleavage Z-score” value by setting is: (7.5 min) -0.486 (inactive); (15 min) -0.258 (inactive); (30 min) 0.853 (inactive).

B10: FS-2547 (peptide)
chain: CARARRFCRDAGNASASA
As to B10, the “furin cleavage Z-score” value by setting is: (7.5 min) 11.3 (active); (15 min) 11.2 (active); (30 min) 8.57 (active).

B11: FS-1848 (peptide)
chain: CARARRPHFDAGNASASA
Turning to B11, the “furin cleavage Z-score” value (7.5 min) is -1.25 (inactive), the “furin cleavage Z-score” value (15 min) was -0.201 (inactive) and the “furin cleavage Z-score” value (30 min) was 0.259 (inactive).

B12: FS-2644 (peptide)
chain: CARARRFAQIAGNASASA
Turning to B12, the “furin cleavage Z-score” value reads like this: (7.5 min) 1.75; (15 min) 2.84; (30 min) 5.09 (active).

B13: HC985 (peptide)
chain: CAMSADLEVVAGNASASA
For the sequence B13, the “furin cleavage Z-score” value runs as follows: (7.5 min) -0.119 (inactive); (15 min) 0.307 (inactive); (30 min) -0.651 (inactive).

B14: HC1592 (peptide)
chain: CALDCEIYGAAGNASASA
As to B14, the “furin cleavage Z-score” value (7.5 min) was -0.215 (inactive), the “furin cleavage Z-score” value (15 min) was -0.505 (inactive) and the “furin cleavage Z-score” value (30 min) is -1.05 (inactive).

B15: HC384 (peptide)
chain: CAFNSSGCPEAGNASASA
For B15, the “furin cleavage Z-score” value is -0.864 (inactive) (7.5 min), -1.69 (inactive) (15 min) and -0.153 (inactive) (30 min).

B16: HC1103 (peptide)
chain: CAAILSPGALAGNASASA
Regarding B16, the “furin cleavage Z-score” value by setting is: (7.5 min) 0.122 (inactive); (15 min) -1.5 (inactive); (30 min) -0.137 (inactive).

B17: HC983 (peptide)
chain: CAIMTCMSADAGNASASA
With B17, the “furin cleavage Z-score” value by setting is: (7.5 min) -1.36 (inactive); (15 min) 0.0813 (inactive); (30 min) -2.62 (inactive).

B18: HC1401 (peptide)
chain: CADSHYQDVLAGNASASA
As for B18, the “furin cleavage Z-score” value is -0.596 (inactive) (7.5 min), -0.846 (inactive) (15 min) and 0.188 (inactive) (30 min).

B19: HC2299 (peptide)
chain: CADPEVVTSTAGNASASA
For B19, the “furin cleavage Z-score” value (7.5 min) is -0.751 (inactive), the “furin cleavage Z-score” value (15 min) is -0.261 (inactive) and the “furin cleavage Z-score” value (30 min) was -0.557 (inactive).

B20: HC2219 (peptide)
chain: CAEVVTSPWVAGNASASA
Turning to B20, the “furin cleavage Z-score” value (7.5 min) is -0.287 (inactive), the “furin cleavage Z-score” value (15 min) is -0.0163 (inactive) and the “furin cleavage Z-score” value (30 min) was 0.0529 (inactive).

B21: HC2354 (peptide)
chain: CAEVKCHRPSAGNASASA
B21: the “furin cleavage Z-score” value (7.5 min) is 0.191 (inactive), the “furin cleavage Z-score” value (15 min) is -0.204 (inactive) and the “furin cleavage Z-score” value (30 min) came to 1.45.

B22: FS-2480 (peptide)
chain: CARARRHSDGAGNASASA
As to B22, the “furin cleavage Z-score” value reads like this: (7.5 min) 6.39 (active); (15 min) 6.07 (active); (30 min) 5.39 (active).

B23: HC1285 (peptide)
chain: CAKVVILDSFAGNASASA
In the case of B23, the “furin cleavage Z-score” value is -0.496 (inactive) (7.5 min), -1.22 (inactive) (15 min) and -0.351 (inactive) (30 min).

B24: HC1122 (peptide)
chain: CAASRGNHVSAGNASASA
Turning to B24, the “furin cleavage Z-score” value by setting is: (7.5 min) 1.32; (15 min) 0.577 (inactive); (30 min) 1.1.
